Screens deposited in PubChem by Fisher Drug Discovery Resource Center.
mcGAS MS inh: blocks mouse cGAS cGAMP production | recombinant mouse cGAS, cGAMP by RapidFire MS | inhibition, % at 12.5 µM | Q8C6L5 | actives 0.18% (n = 130,000);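 active = inhibition of cGAS enzyme activity at or above 60%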;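 note: enzyme stimulated by 45 bp dsDNA with ATP and GTP substrates; cGAMP share of summed cGAMP plus half ATP and half GTP signals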
* = called active by the depositor. The entries come from a sample that favours hits as a whole.

NC(=S)N/N=C\c1coc2ccccc2c1=O was read as mcGAS MS inh 95*.
`CCc1csc(CNC(C)Cn2cncn2)n1` (configuration not stated) gave mcGAS MS inh -12.
For CC[C@@]1(O)C[C@H](O)c2c(cc3c(c2O)C(=O)c2c(O)ccc(O)c2C3=O)[C@H]1C(=O)OC the results were mcGAS MS inh -9.
For CC(C)(C)OC(=O)N1CCC(Nc2ccc(C#N)c(C(F)(F)F)c2)C1 (configuration not stated) the results were mcGAS MS inh -8.
`Cc1c(Cl)c(CN2C3CCC2CC(=O)NC3)nc2ccccc12` (configuration not stated) gave mcGAS MS inh 18.
COC(=O)Cc1ccc(C(=O)NP(=O)(N2CCOCC2)N2CCOCC2)n1C was read as mcGAS MS inh -7.
Screening c1ccc(CN2CCCC3CNCCC32)cc1 (configuration not stated) returned mcGAS MS inh -1.
Screening CC1N(Cc2ccccc2)CC12CCCCC2 (configuration not stated) returned mcGAS MS inh 1.
Screening CC[C@@]1(O)C[C@H](O[C@H]2C[C@H](N(C)C)[C@H](O)[C@H](C)O2)c2c(cc3c(c2O)C(=O)c2c(O)ccc(O)c2C3=O)[C@H]1C(=O)OC returned mcGAS MS inh 97*.
Cc1ccc(C)c(Cn2cccc(C(=O)Nc3ccccc3C#N)c2=O)c1 was read as mcGAS MS inh -6.
CC[C@@]1(O)C[C@H](O[C@H]2C[C@H](N(C)C)[C@H](O)[C@H](C)O2)c2c(cc3c(c2O)C(=O)c2c(O)cccc2C3=O)[C@H]1C(=O)OC was read as mcGAS MS inh 98*.
`Cc1ccccc1-n1cc(C2=CCN(CCN3CCCCC3)CC2)cn1` gave mcGAS MS inh -10.
For CN(C)P(=NC(=S)Nc1ccccc1)(N(C)C)N(C)C the results were mcGAS MS inh 1.
`CN1C(=CP(=S)(c2ccccc2)N2CCOCC2)C(C)(C)c2ccccc21` (configuration not stated) gave mcGAS MS inh 48.
For Cc1c(Cl)sc2c1C(=O)C1CCCCN1C2 (configuration not stated) the results were mcGAS MS inh 3.
